Sampled rows, rich in hits. Any-hit rate of the full collection: about 12%.
CHX counter: affects cycloheximide protein synthesis inhibition readout, counter-screen. cell reporter, cycloheximide protein synthesis inhibition counterscreen. max response, %. 300,000 tested, 12% active; in the data active means max response mostly above about 13%, no sharp cut-off; inactive means mostly below about 14%; further: read at 38.3 µM for the half of the compounds with a filed dose
SARS PLP yeast: SARS-CoV PLP inhibition in yeast | Potency, µM (top dose mostly 32.9 µM), hits mostly activators | S. cerevisiae expressing SARS-CoV PLpro, growth rescue | 330,000 tested, 0.19% active | AID 485353; further: nearly all actives have a fitted effect of over 55% in size
NS1 function inh: inhibitors of influenza NS1 protein function; Potency, µM (doses to about 46.1 µM); 270,000 tested, 0.4% active; AID 2326; further: actives are rising curves; nearly all actives have a fitted effect of over 50% in size
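Recovery from NS1-induced slow growth read by OD600 in budding yeast switched to galactose assay medium (pH 6.0, -URA) at 1:100 dilution. Compound 23 nl per well; the matching strain lacking NS1 serves as control.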
Shiga inhibitor: Shiga toxin inhibition; Vero cells, Shiga toxin protein synthesis inhibition reporter; inhibition, % at 38.7 µM; 290,000 tested, 9.2% active; AID 2315; in the data active means inhibition mostly above about 28%, no sharp cut-off; inactive means mostly below about 43%
Of the large screens only hits and unclear results are named; the others gave an inactive call. Unless noted, the call rests on the fitted dose curve.

N=C1C(c2ccccc2)=C(O)CN1c1cccc(S(N)(=O)=O)c1	none
COCC(C)NC(=O)/C=C/c1ccc(OC)cc1 (stereo not given)	CHX counter 19
Cc1ccc(/C=C(\C#N)C(=O)NCc2ccco2)o1	CHX counter 43, Shiga inhibitor 66 (no result: NS1 function inh)
COc1ccc(-c2csc(NC(=O)c3ccccc3C(=O)O)n2)cc1	none (no result: NS1 function inh)
CC[C@]12c3[nH]c4ccccc4c3CCN1C(=O)C(CC(=O)NCCCN(C)C)C[C@@H]2C(=O)N1CCN(C(=O)C2CC2)CC1 (stereo not given in full)	none (no result: CHX counter, NS1 function inh, Shiga inhibitor)
Cc1csc(Nc2ccc(C(=O)O)cc2)n1	Shiga inhibitor 11.4
N#Cc1c(NC(=O)Cn2cnc3ccccc3c2=O)oc(-c2ccccc2)c1-c1ccccc1	none
Cc1cccc(Nc2nnc(SCC(=O)NCc3cccs3)s2)c1	CHX counter 19.3, Shiga inhibitor 62.4
CCC(C)c1ccc(NC(=S)NN2CCOCC2)cc1 (stereo not given)	CHX counter 42.3, SARS PLP yeast inconclusive, Shiga inhibitor 87.3
O=C(Nc1cccnc1)c1ccc(Oc2ccccc2)cc1	CHX counter 33.6, Shiga inhibitor 37.7
CN(C)CN1CSC(=S)N(CN(C)C)C1	none (no result: CHX counter, SARS PLP yeast, Shiga inhibitor)
COc1ccccc1N1CCN(C(=O)c2ccc3c(c2)CCN3S(=O)(=O)c2ccccc2)CC1	none
CC(=O)Nc1cccc(C(=O)OCC(=O)Nc2ccc(Cl)cn2)c1	none (no result: CHX counter, NS1 function inh, Shiga inhibitor)
C=CCn1c(N/N=C/c2ccc(O)cc2)nc2ccccc2c1=O	CHX counter 36, Shiga inhibitor 153 (no result: NS1 function inh)
COc1cccc(N2C(=O)CC(Nc3ccc(N4CCOCC4)cc3)C2=O)c1 (stereo not given)	none
CSc1ccccc1NC(=O)CN(C)C(=O)c1ccc(NC(=O)c2cccs2)cc1	none (no result: CHX counter, NS1 function inh, Shiga inhibitor)
O=C(/C=C/c1ccc([N+](=O)[O-])s1)N1CCCC1	none (no result: NS1 function inh)
NCCSC[C@H](N)C(=O)O	none (no result: CHX counter, SARS PLP yeast, Shiga inhibitor)
CN(C)c1ccc(/C=N/NC(=S)NCc2ccccc2)cc1	CHX counter 24
COC(=O)C(Cc1ccccc1)NC(=O)CNC(=O)c1ccc(Br)o1 (stereo not given)	none (no result: CHX counter, NS1 function inh, Shiga inhibitor)
O=C(Nc1ccc(Cl)cn1)c1ccc(COc2ccccc2Br)o1	CHX counter 60.8, Shiga inhibitor 162.2 (no result: NS1 function inh)
Clc1ccc(-n2cnnn2)cc1	none
COc1ccc([C@@H]2CC(=O)c3c(O)cc(O[C@@H]4O[C@H](CO[C@@H]5O[C@@H](C)[C@H](O)[C@@H](O)[C@H]5O)[C@@H](O)[C@H](O)[C@H]4O)cc3O2)cc1	none (no result: SARS PLP yeast, NS1 function inh)
O=C(c1ccc2ncsc2c1)N1CCN(c2nc3ccccc3s2)CC1	none
C#CCOCCOCCOCCNc1nc(N2CCN(C(=O)[C@H](CCC(=O)O)n3cc([C@@H](N)[C@H](C)CC)nn3)CC2)nc(N2CCN(C(=O)[C@H](CCCCN)n3cc([C@@H](N)CC(N)=O)nn3)CC2)n1	none (no result: CHX counter, NS1 function inh, Shiga inhibitor)
Cc1sc2nc(C3CC3)nc(NCCNS(C)(=O)=O)c2c1C	none
O=C(c1ccc2c(c1)OCO2)C1CCCN(C(=O)C2CCOCC2)C1 (stereo not given)	none
CCN(CC)c1ccc(N=Nc2nn(C)c(C)c2[N+](=O)[O-])cc1	CHX counter 65, Shiga inhibitor 87
Cc1cc(C(=O)Nc2ccc3ccccc3c2)oc1C	CHX counter 30, Shiga inhibitor 127
Cc1nc2ccc(NC(=O)NCCO)cc2s1	CHX counter 20
CS/C(N)=N/N=C/c1ccc([N+](=O)[O-])cc1	CHX counter 30, Shiga inhibitor 75
COCC(=O)n1nc(-c2ccccc2)nc1NCc1ccccc1	CHX counter 25
CN(C)/C=C1\SC(=S)N(c2ccc(F)cc2)C1=O	CHX counter 33.3
CN(C)S(=O)(=O)N1CCC(Oc2cccc(C(=O)NCCC3=CCCCC3)c2)CC1	CHX counter 24, Shiga inhibitor 63
COc1ccc(-c2ccc(CO)o2)cc1N	CHX counter 31, Shiga inhibitor 55
CC(=O)Nc1ccc(SCC(=O)c2cc(C)n(-c3ccccc3)c2C)cc1	CHX counter 45.2
O=C(Nc1nc(-c2ccc(S(=O)(=O)N3CCCC3)cc2)cs1)c1ccco1	CHX counter 5.2, Shiga inhibitor 22
NC(=S)N/N=C/c1ccccc1[N+](=O)[O-]	none
Oc1ccc(Br)cc1/C=N/N1CCN(Cc2ccccc2)CC1	none
Cc1ccc(CNC(=O)CSc2nc3ccsc3c(=O)n2NC(=O)c2ccccc2)cc1	none
COCCCn1c(=S)[nH]c2sc3c(c2c1=O)CCCS3	CHX counter 40, Shiga inhibitor 91 (no result: NS1 function inh)
CC(C)(CC(=O)O)CC(=O)NNc1ncccc1C#N	none
CCN1CCN(C(c2cccs2)C(C)NS(=O)(=O)c2ccccc2)CC1 (stereo not given)	none (no result: NS1 function inh)
Cc1ccc(O)c(N=CC2=C(O)c3ccccc3C2=O)c1	CHX counter 32.6, Shiga inhibitor 108.5
O=C(c1ccc2nc(Cc3ccccc3F)oc2c1)N1CCCC1	CHX counter 41.3, Shiga inhibitor 87.3
COCCNC(=O)c1ccc2c3n(nc2c1)-c1ccc(C)cc1CO3	CHX counter 59, Shiga inhibitor 134
C=C(C)COc1ccc(-c2nc(N)ncc2-c2ccc(OC)cc2)c(O)c1	none
Cc1nnc(-c2cccc(Br)c2)c2cn(-c3ccccc3)nc12	NS1 function inh inconclusive
